Bioassay records: PubChem, National Center for Advancing Translational Sciences (NCATS)
KDM5B inhibitor: inhibitors of human KDM5B histone demethylase. Potency, µM (doses to about 57.7 µM), usual class: inhibitors. 2.6% of 220,000 active. KDM5B demethylase, FDH-coupled NADH fluorescence (FDH is formaldehyde dehydrogenase); active = well fitted inhibition curve with a large enough effect; also: 0% is about no effect; nearly all actives have a fitted effect of over 70% in size
Target sequence (Q9UGL1 whole entry, looked up): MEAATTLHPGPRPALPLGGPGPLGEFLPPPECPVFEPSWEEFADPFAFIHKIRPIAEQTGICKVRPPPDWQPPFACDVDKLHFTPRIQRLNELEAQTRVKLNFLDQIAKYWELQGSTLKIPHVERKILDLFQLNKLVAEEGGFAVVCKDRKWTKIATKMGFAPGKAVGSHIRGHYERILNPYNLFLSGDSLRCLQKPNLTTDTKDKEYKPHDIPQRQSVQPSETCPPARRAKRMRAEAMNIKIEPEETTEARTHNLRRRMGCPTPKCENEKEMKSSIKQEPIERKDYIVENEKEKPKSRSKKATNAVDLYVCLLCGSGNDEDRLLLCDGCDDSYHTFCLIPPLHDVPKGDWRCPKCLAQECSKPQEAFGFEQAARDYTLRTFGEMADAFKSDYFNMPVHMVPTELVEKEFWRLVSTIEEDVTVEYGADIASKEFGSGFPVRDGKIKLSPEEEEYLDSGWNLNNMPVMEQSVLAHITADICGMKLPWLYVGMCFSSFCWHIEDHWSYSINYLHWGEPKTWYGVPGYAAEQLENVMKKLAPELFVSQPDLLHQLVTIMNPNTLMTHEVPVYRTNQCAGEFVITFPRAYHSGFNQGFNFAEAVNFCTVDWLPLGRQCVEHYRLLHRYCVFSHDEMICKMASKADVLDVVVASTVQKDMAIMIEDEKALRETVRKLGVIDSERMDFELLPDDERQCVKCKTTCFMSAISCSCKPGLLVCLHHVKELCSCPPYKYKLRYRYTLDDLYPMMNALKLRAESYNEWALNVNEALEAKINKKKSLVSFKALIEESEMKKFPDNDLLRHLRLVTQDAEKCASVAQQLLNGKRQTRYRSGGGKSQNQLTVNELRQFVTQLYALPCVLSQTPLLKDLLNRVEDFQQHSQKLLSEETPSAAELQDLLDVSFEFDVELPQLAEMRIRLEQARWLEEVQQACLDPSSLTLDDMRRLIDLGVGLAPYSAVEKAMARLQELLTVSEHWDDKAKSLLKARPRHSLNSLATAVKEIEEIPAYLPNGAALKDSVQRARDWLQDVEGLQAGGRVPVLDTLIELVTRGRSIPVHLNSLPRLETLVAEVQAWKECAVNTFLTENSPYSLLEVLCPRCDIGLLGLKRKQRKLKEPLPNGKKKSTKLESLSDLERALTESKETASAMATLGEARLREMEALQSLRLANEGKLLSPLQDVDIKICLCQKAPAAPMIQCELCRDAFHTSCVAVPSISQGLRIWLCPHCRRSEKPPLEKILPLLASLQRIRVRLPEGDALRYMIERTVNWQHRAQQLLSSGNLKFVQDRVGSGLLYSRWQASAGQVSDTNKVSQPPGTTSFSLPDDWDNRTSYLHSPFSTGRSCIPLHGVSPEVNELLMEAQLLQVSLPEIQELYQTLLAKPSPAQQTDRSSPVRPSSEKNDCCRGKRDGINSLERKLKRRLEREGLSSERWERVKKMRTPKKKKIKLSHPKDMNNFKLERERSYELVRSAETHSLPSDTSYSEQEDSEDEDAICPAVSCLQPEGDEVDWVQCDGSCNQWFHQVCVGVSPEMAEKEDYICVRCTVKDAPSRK
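Here, H3K4me3 peptide (12.5 µM in substrate mix) is demethylated by KDM5BΔAP, 200 nM final, after 10 min compound exposure. Formaldehyde product is coupled through FDH (0.25 U/mL in mix) to NADH fluorescence; 30-min ΔRFU feeds dose-response curves.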
* = called active by the depositor. The entries come from a sample that favours hits as a whole. Potency is read from the fitted curve at half-maximal effect.

What do the screens show for `Cc1cc(C(=O)NCc2cccnc2)c2ccccc2n1`?
KDM5B inhibitor: inactive

Results for O=C(NCc1cccnc1)c1cc(-c2ccncc2)nc2ccccc12 ?
KDM5B inhibitor: inactive

What do the screens show for `Cc1ccc(N/C=C/C(=O)c2cccc(Cl)c2)cc1`?
KDM5B inhibitor: inactive

How did CCCC(=O)Nc1ccc(-c2nc(NC(C)(C)C)sc2C)cc1 do in these assays?
KDM5B inhibitor: inactive

How did O=C(C1CCCN(Cc2cccc3ccccc23)C1)N1CCCCC1 (centres undefined) do in these assays?
KDM5B inhibitor: inactive

How did CCNc1nc2ccccc2nc1C(C#N)S(=O)(=O)c1ccc(C)cc1 (centres undefined) do in these assays?
KDM5B inhibitor: inactive

Results for COc1cccc(CNC(=O)CSc2nc(-c3ccccc3C)nc3cc(=O)[nH]n23)c1 ?
KDM5B inhibitor: inactive

How did CN(C)CCNC(=O)c1cnc2c(c1)N(Cc1ccccc1)CCC2 do in these assays?
KDM5B inhibitor: 35µM*

How did COc1ccc(C(=O)N[C@H]2C[C@H]3C(=O)NC[C@@H](CCC(=O)N4CCN(C)CC4)N3C2)cc1 do in these assays?
KDM5B inhibitor: inactive

How did COc1ccc(Cl)cc1-c1ccc2c(c1)C(=O)N1CCN(C(=O)CC3(CC(=O)O)CCCC3)C[C@H]1C(=O)N2 do in these assays?
KDM5B inhibitor: inactive

Results for CCOC(=O)c1cccc(NC(=O)c2ccc(-n3cnc(NC(=O)C(C)C)c3)cc2)c1 ?
KDM5B inhibitor: inactive

What do the screens show for `N#Cc1cccnc1N1CCN(Cc2cn(-c3ccccc3)nn2)CC1`?
KDM5B inhibitor: 22µM*

Results for COc1cc(C#N)ccc1OC(=O)CCNC(=O)c1ccc(C(C)(C)C)cc1 ?
KDM5B inhibitor: inactive

How did O=C(NCc1ccc(Cl)cc1)c1cc2n(n1)CC(c1ccc3c(c1)OCO3)OC2 (centres undefined) do in these assays?
KDM5B inhibitor: 28µM*

What do the screens show for `Cc1nnc(SCC(=O)N(C)CCOc2ccc(Cl)cc2)n1Cc1ccccc1`?
KDM5B inhibitor: inactive

What do the screens show for `Cc1ccn2cc(-c3ccc(NS(=O)(=O)c4ccc5c(c4)OCCO5)cc3)nc2n1`?
KDM5B inhibitor: inactive

What do the screens show for `O=C(O)c1cccc(COc2ccc(Cl)cc2Cl)c1`?
KDM5B inhibitor: inactive

How did CCCOc1ccc(NC(=O)c2ccc(Cl)cc2)c2cccnc12 do in these assays?
KDM5B inhibitor: inactive

What do the screens show for `CCc1nnc(SCC(=O)N(C)CCOc2ccc(Br)cc2)n1C`?
KDM5B inhibitor: inactive

How did CC(=O)N1CCC(N(CCCN2CCC(C)CC2)C(=O)Nc2cccc(C)c2C)CC1 do in these assays?
KDM5B inhibitor: inactive

Results for Cc1cc(C(=O)N[C@@H]2CN(Cc3cccnc3)C[C@H]2CN(C)C)no1 ?
KDM5B inhibitor: inactive

Results for O=C(N[C@H]1C[C@H]2C(=O)NC[C@@H](CCC(=O)N3CCN(c4ccccn4)CC3)N2C1)c1ccccc1 ?
KDM5B inhibitor: 25µM*

What do the screens show for `Cc1cccc2sc(NC(=O)c3ccc[n+]([O-])c3)nc12`?
KDM5B inhibitor: inactive

How did CC1CCc2c(sc3nnn(CC(=O)OC4CCCC4)c(=O)c23)C1 (centres undefined) do in these assays?
KDM5B inhibitor: inactive

How did Cn1c(=O)oc2ccc(C(=O)N[C@H](C3CCNCC3)C3CC(O)C3)cc21 (some centres undefined) do in these assays?
KDM5B inhibitor: inactive

Results for COc1ccccc1Cc1nc2ccccc2nc1SC(C)C(=O)NCc1ccco1 (centres undefined) ?
KDM5B inhibitor: inactive

What do the screens show for `O=C(c1cncc(N2CCCC(CCc3cccc(F)c3)C2)n1)N1CCCCC1` (centres undefined)?
KDM5B inhibitor: 25µM*

Results for COc1cccc2c1CCN=C2C[C@H]1CN(C(=O)C2CCC2)CC[C@H]1CC(=O)O ?
KDM5B inhibitor: 35µM*

What do the screens show for `CN(C)Cc1cccc(-c2cc3c(ccn3Cc3ccncc3)c(N3CCOCC3)n2)c1`?
KDM5B inhibitor: 40µM*

What do the screens show for `Cc1cccc(C)c1-c1nc(C(=O)NCc2ccc3c(c2)OCO3)n2ccccc12`?
KDM5B inhibitor: 28µM*

What do the screens show for `CC(C(=O)Nc1cccc(Cl)c1)N1CCN(c2ccc([N+](=O)[O-])c3cnccc23)CC1` (centres undefined)?
KDM5B inhibitor: inactive

Results for COc1cccc(C(=O)NCCn2ccn3nc(-c4ccc(C)c(C)c4)cc3c2=O)c1OC ?
KDM5B inhibitor: 35µM*

What do the screens show for `Cc1noc(-c2cccc(OC3CN(C(=O)c4cccn4C)C3)c2)n1`?
KDM5B inhibitor: inactive

How did O=C(OC1CCOC1=O)c1ccccc1Sc1ccc(C(F)(F)F)cc1[N+](=O)[O-] (centres undefined) do in these assays?
KDM5B inhibitor: inactive

How did COc1cc(/C=C/c2nc3cc(C)c(C)cc3s2)cc(OC)c1 do in these assays?
KDM5B inhibitor: inactive

How did NC(=O)CNS(=O)(=O)c1cccc(C(=O)O)c1 do in these assays?
KDM5B inhibitor: inactive

Results for O=C(O)c1cc(Cl)cc(Cl)c1I ?
KDM5B inhibitor: inactive

How did N#Cc1ccc(N2CCN(C(=O)CCc3ccncc3)CC2=O)cc1 do in these assays?
KDM5B inhibitor: inactive

Results for Cc1cc(=O)n(CC(=O)Nc2ccc(N(C)C)cc2)c(-c2ccc(F)cc2)n1 ?
KDM5B inhibitor: inactive

Results for O=C(O)CCCN1CCOCC1 ?
KDM5B inhibitor: inactive
